Laboratory results as given in PubChem BioAssay AID623870 (Broad Institute, 2012).
Screen size: about 390,000 compounds; about 2,600 (0.67%) were called active. The sample holds actives, similar compounds and a random draw of the others, so the mix is not that of the screen.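 The calls were made as follows: active = mean inhibition of replicates at least 50% and at least half of replicates each reaching 50%; inconclusive = half or more replicates reach 50% but mean below 50%; inactive = the rest.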

Each compound was assayed against Transforming acidic coiled-coil-containing protein 3 (Homo sapiens) (UniProt Q9Y6A5) (assay: inhibitors of ARNT PAS-B binding to TACC3 – biochemical, AlphaScreen, single concentration, primary screen (AID 623870;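 also: 0% = complete ARNT plus TACC3 wells and 100% = ARNT alone without TACC3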)). Conditions: AlphaScreen His-ARNT PAS-B/GST-TACC3 binding, luminescence; at 9.99 µM; hits give high values; TACC3 fragment carries E629A point mutation.

Row | SMILES | inhibition
1 | Cn1c(=O)c2c(nc(N/N=C/c3cccs3)n2Cc2ccc(Br)cc2)n(C)c1=O | 12.7% (inactive)
2 | CCSC1(SCC)N=C(N)C2(C#N)C(c3ccccc3)NC(C)=CC12C#N (stereo not given) | 48.6% (active)
3 | CC(C)CN(C(=O)COC(=O)c1ccc2ccccc2c1)c1c(N)n(Cc2ccccc2)c(=O)[nH]c1=O | -0.235% (inactive)
4 | Cc1ccccc1S(=O)(=O)N1C[C@H](O)COC[C@H]2O[C@H](CC(=O)N3CCCCC3)CC[C@@H]21 | 1.95% (inactive)
5 | C[C@H](CO)N1C[C@H](C)[C@H](CN(C)C(=O)C2CCOCC2)Oc2ncc(-c3ccccc3)cc2C1=O | -4.96% (inactive)
6 | COCC(=O)N1C[C@@H](C)[C@H](OC)CN(C)C(=O)c2ccc(NC(=O)c3ccc(OC)cc3)cc2OC[C@@H]1C | -7.16% (inactive)
7 | C[C@H]1CN([C@@H](C)CO)C(=O)c2cc(NC(=O)NC3CCCCC3)ccc2O[C@@H]1CN(C)C(=O)Nc1cccc2ccccc12 | 0.153% (inactive)
8 | CO[C@H]1O[C@H](CO)[C@@H](OC(=O)Nc2ccccc2-c2ccccc2)[C@H](OC(=O)Nc2ccccc2)[C@H]1OC(=O)Nc1ccccc1 | 0.749% (inactive)
9 | COCC(=O)N1C[C@H]2[C@@H](c3ccccc31)[C@@H](CO)N2Cc1ccccc1 | 4.41% (inactive)
10 | CN(C(=O)c1ccccc1)c1nccnc1C#N | 48.5% (active)
11 | N#CC1=C(N)Oc2c(sc3ccccc23)C1c1ccco1 (stereo not given) | 34.5% (inactive)
12 | COCC(=O)Nc1ccc2c(c1)[C@@H]1C[C@H](CC(=O)NCc3ccc(Cl)cc3)O[C@H](CO)[C@@H]1O2 | -8.13% (inactive)
13 | COC(=O)CCCCCCC(=O)Nc1ccc(C2OC(CSc3nc(-c4ccccc4)c(-c4ccccc4)o3)CC(c3ccc([N+](=O)[O-])cc3)O2)cc1 (stereo not given) | 1.18% (inactive)
14 | O=C(C[C@@H]1CC[C@H]2[C@@H](COC[C@H](O)CN2C(=O)Nc2ccc(Cl)cc2)O1)NCC1CC1 | -0.418% (inactive)
15 | CO[C@H]1CN(C)C(=O)c2cc(NS(=O)(=O)CC(F)(F)F)ccc2OC[C@@H](C)N(C(=O)c2ccc3c(c2)OCO3)C[C@@H]1C | 8.14% (inactive)
16 | CCOC(=O)C1CCN(C(=O)C2CCN(S(=O)(=O)c3c(C)noc3C)CC2)CC1 | 46.8% (active)
17 | CO[C@@H]1CN(C)C(=O)c2cc(NC(=O)Nc3cc(F)ccc3F)ccc2OC[C@@H](C)N(C)C[C@H]1C | 11.6% (inactive)
18 | COc1cccc(N(CC(=O)N2CCc3ccccc3C2)S(C)(=O)=O)c1 | 1.07% (inactive)
19 | CO[C@@H]1CN(C)C(=O)c2ccc(NC(=O)Nc3ccccc3)cc2OC[C@H](C)N(C(=O)CC2CC2)C[C@@H]1C | -5.39% (inactive)
20 | CC1(c2ccc(Cl)cc2Cl)NC(=O)N(CC(=O)Nc2cccnc2Cl)C1=O (stereo not given) | 0.909% (inactive)
21 | Cc1ccc(S(=O)(=O)NCC[C@H]2CC[C@@H](NS(=O)(=O)c3ccccc3Cl)[C@H](CO)O2)cc1 | 2.36% (inactive)
22 | CC(C)n1cnc2c(NCc3ccccc3)cc(OCC3CCN(C)CC3)cc21 | 28.3% (active)
23 | CC(=O)N1[C@@H](CO)[C@H](c2ccccc2)[C@@H]1CN(C)C(=O)CN1CCOCC1 | -11.7% (inactive)
24 | CN1C(=O)c2cc(NS(=O)(=O)c3ccc(Cl)cc3)ccc2OC[C@H]2O[C@@H](CC(=O)O)CC[C@H]21 | 4.03% (inactive)
25 | CC(C)NC(=O)Nc1ccc2c(c1)CC(=O)N([C@@H](C)CO)C[C@@H](C)[C@H](CN(C)CC1CC1)O2 | -5.56% (inactive)

Row | SMILES | inhibition
26 | CC(C)CC#Cc1cnc2c(c1)C(=O)N([C@@H](C)CO)C[C@H](C)[C@@H](CN(C)C(=O)c1ccc(F)cc1)O2 | 7.13% (inactive)
27 | CN1c2ccc(C=O)c3c(C=O)ccc(c23)N(C)C1(C)C | 13.9% (active)
28 | COc1ccccc1NC1=NC(c2ccc(Cl)cc2)N=C(N)N1 (stereo not given) | -1.44% (inactive)
29 | CO[C@H]1CN(C)C(=O)c2ccc(NC(=O)C3CC3)cc2OC[C@H](C)N(CCc2ccccc2)C[C@H]1C | -7.12% (inactive)
30 | Cc1ccccc1NC(=O)CSC1=NCCN1 | -6.23% (inactive)
31 | COc1ccc(S(=O)(=O)N(C)C[C@H]2OCCCC[C@H](C)Oc3ccc(NC(=O)CCC(F)(F)F)cc3C(=O)N([C@@H](C)CO)C[C@@H]2C)cc1 | 1.97% (inactive)
32 | CCCNC(=O)C[C@@H]1CC[C@H]2[C@H](COc3ccc(NC(=O)CCC)cc3C(=O)N2C)O1 | -12.3% (inactive)
33 | COc1cccc(C(CC(=O)NCCN2CCOCC2)NS(=O)(=O)c2ccc(C)cc2)c1OC (stereo not given) | -9.59% (inactive)
34 | CCCNC(=O)C[C@H]1C[C@@H]2c3cc(NC(=O)C4CCOCC4)ccc3O[C@@H]2[C@@H](CO)O1 | -13.8% (inactive)
35 | CN1C(=O)c2cc(NC(=O)Nc3ccccc3Cl)ccc2OC[C@H]2O[C@H](CC(=O)NCCCN3CCOCC3)CC[C@H]21 | -6.44% (inactive)
36 | CCCNC(=O)Nc1ccc2c(c1)OC[C@@H](C)N(C(=O)c1ccccc1F)C[C@H](C)[C@@H](OC)CN(C)C2=O | -9.6% (inactive)
37 | COc1ccc(CNC(=O)COc2cccnc2[N+](=O)[O-])cc1 | -14.8% (inactive)
38 | CCCN(C)C[C@H]1Oc2ncc(-c3cccnc3)cc2C(=O)N([C@@H](C)CO)C[C@@H]1C | -0.744% (inactive)
39 | C[C@H]1CN([C@@H](C)CO)S(=O)(=O)c2ccc(-c3ccncc3)cc2O[C@@H]1CN(C)C(=O)CC1CC1 | -7.68% (inactive)
40 | CCOC(=O)N1CCN(C(=O)C(C)NC(=O)c2ccco2)CC1 (stereo not given) | -22% (inactive)
41 | O=C(NNC(=S)Nc1ccccc1)c1cccc(S(=O)(=O)N2CCOCC2)c1 | 0.545% (inactive)
42 | Cc1ccc(NC(=O)CNCc2ccccn2)cc1S(=O)(=O)N(C)C | 71% (active)
43 | Cn1c(=NC(=O)c2ccco2)sc2cccc(F)c21 | -2.41% (inactive)
44 | C[C@@H]1CN([C@@H](C)CO)C(=O)c2cc(NC(=O)Cc3ccccc3)ccc2O[C@@H](C)CCCCO[C@H]1CN(C)C(=O)Nc1cccc2ccccc12 | 1% (inactive)
45 | CCCNC(=O)N(C)C[C@@H]1Oc2ncc(C#CCc3ccccc3)cc2C(=O)N([C@@H](C)CO)C[C@H]1C | -5.08% (inactive)
46 | CNC[C@@H]1OCCCC[C@H](C)Oc2ccc(NS(=O)(=O)c3ccc(F)cc3)cc2C(=O)N([C@@H](C)CO)C[C@@H]1C | -1.03% (inactive)
47 | C[C@@H]1CN([C@@H](C)CO)C(=O)c2cc(-c3cncnc3)cnc2O[C@@H]1CN(C)C(=O)c1ccccc1F | -2.75% (inactive)
48 | O=C(NC[C@@H]1[C@@H](c2ccccc2)[C@H](CO)N1C(=O)C1CCC1)NC1CCCC1 | -6.78% (inactive)
49 | CN(C)C(=O)[C@@H]1[C@@H](CO)[C@@H]2Cn3c(cccc3=O)[C@H]1N2CC1CCCCC1 | 10.9% (inactive)
50 | c1ccc(-c2noc(-c3cccs3)n2)nc1 | 48.9% (active)

Row | SMILES | inhibition
51 | COCC#Cc1cnc2c(c1)C(=O)N([C@@H](C)CO)C[C@@H](C)[C@H](CN(C)C(=O)c1cnccn1)O2 | 4.05% (inactive)
52 | C[C@H](CO)N1C[C@H](C)[C@H](CN(C)Cc2ccncc2)Oc2ncc(C#CCC3CCCCC3)cc2C1=O | -1.21% (inactive)
53 | CCOc1cccc(/C=N/NC(=S)NCCN2CCOCC2)c1O | 64.9% (active)
54 | ON=C1/C(=N\O)CC2(C/C1=N/O)OCCO2 | 59% (active)
55 | OCCn1c(-c2ccccc2)csc1=Nc1ccccc1 | 51% (active)
56 | C[C@@H]1CN([C@@H](C)CO)C(=O)c2cccc(N(C)C)c2O[C@@H]1CN(C)S(=O)(=O)c1ccccc1 | -5.11% (inactive)
57 | O=C(C[C@@H]1C[C@H]2c3cc(NC(=O)C4CCOCC4)ccc3O[C@H]2[C@H](CO)O1)NCc1ccc2c(c1)OCO2 | -5.45% (inactive)
58 | CCc1cccc(NC(=O)COC(=O)c2cc(=O)c3ccccc3o2)c1 | -1.51% (inactive)
59 | C[C@@H]1CN([C@H](C)CO)S(=O)(=O)c2ccc(-c3ccncc3)cc2O[C@@H]1CN(C)C(=O)CN(C)C | 12% (inactive)
60 | CC(Nc1nc(C(F)(F)F)nc2ccccc12)c1cccs1 (stereo not given) | -5.59% (inactive)
61 | O=c1nc(N/N=C/c2ccco2)cn[nH]1 | 5.23% (inactive)
62 | COc1ccc(S(=O)(=O)N(C)C[C@@H]2OCCCC[C@@H](C)Oc3ccc(NS(C)(=O)=O)cc3C(=O)N([C@H](C)CO)C[C@@H]2C)cc1 | -15.8% (inactive)
63 | Cn1c(=NC(=O)c2cnccn2)sc2ccccc21 | 50.2% (active)
64 | Cc1nnc(N/N=C/c2ccccn2)[nH]c1=O | 61.4% (active)
65 | C=CCOc1ccc(/C=N/NC(=O)C(C)Sc2ccccn2)cc1OCC (stereo not given) | 14.2% (inactive)
66 | CC=Cc1ccc2n(c1=O)C[C@@H]1[C@@H](CO)[C@H](C(=O)NCC)[C@H]2N1CCC(F)(F)F (mixture of isomers) | -2.83% (inactive)
67 | Cc1c(CC(=O)NCCCCCC(=O)O)c(=O)oc2cc3occ(-c4ccccc4)c3cc12 | 54.3% (active)
68 | CCCN(C)C[C@@H]1OCCCC[C@@H](C)Oc2ccc(NS(=O)(=O)c3c(C)noc3C)cc2C(=O)N([C@H](C)CO)C[C@@H]1C | -10.1% (inactive)
69 | O=C(Cc1ccncc1)NCC[C@H]1CC[C@@H](NC(=O)Nc2ccc(Cl)cc2)[C@@H](CO)O1 | 13.7% (inactive)
70 | CCC(CC)c1nnc(NC(=O)C2=COCCO2)s1 | -6.14% (inactive)
71 | COc1c(O)cc2oc(-c3ccc(O)c(O)c3)cc(=O)c2c1O | 36.8% (active)
72 | CCOC(=O)N1CCN(C(=O)C2CCN(c3ncnc4c3sc3cccc(F)c34)CC2)CC1 | -0.287% (inactive)
73 | Cc1noc(C)c1NC(=O)Nc1ccc2c(c1)C(=O)N([C@@H](C)CO)C[C@H](C)[C@@H](CN(C)Cc1ccncc1)OCCCC[C@@H](C)O2 | -0.402% (inactive)
74 | C/C=C/c1ccc([C@H]2[C@@H](CO)N(S(C)(=O)=O)[C@@H]2CN(C)C(=O)CC)cc1 | 7.87% (inactive)
75 | O=C(O)c1ccc2c3c(cccc13)C(=O)N(OS(=O)(=O)c1ccccc1)C2=O | 67.5% (active)
